The text below walks through data of PubChem BioAssay (NCATS).

Molecules are shown by their SMILES. Results filed as inconclusive are left out. Values without a mark were called inactive. Activity calls are given as the source filed them.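 Rule for the calls: active = dose-dependent loss of cell ATP signal giving a full or clear fitted curve, ranked by lower potency value; inconclusive = weak partial curve or response only at the top dose; inactive = no loss of viability signal.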
Potency is the fitted concentration of half-maximal effect.

This experiment can be described thus: Cell Viability - Jurkat (AID 426).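 Note: cells exposed to compound for 40 hours at 37 °C before ATP read.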 The settings on record: qHTS. The text has this: NIH Chemical Genomics Center [NCGC]
NIH Molecular Libraries Screening Centers Network [MLSCN]
National Institutes of Environmental Health Sciences [NIEHS]
National Toxicology Program [NTP]
We have developed a 1536-well cell-based assay for quantitative high throughput screening (qHTS) against a number of cell lines to determine in vitro cytotoxicity of small molecules. This particular assay uses the Jurkat cell line (Clone E6-1) which is derived from the human T cell leukemia.
NCGC Assay Protocol Summary:
The CellTiter-Glo luminescent cell viability assay (Promega) is a homogeneous method to measure the number of viable cells in culture. The end point readout of this assay is based on quantitation of intracellular ATP, an indicator of metabolic activity, using the luciferase reaction. Luciferase catalyzes the oxidation of beetle Luciferin to oxyluciferin and light in the presence of ATP. The luminescent signal is proportional to amount of ATP present.
Using the CellTiter-Glo luminescent cell viability assay, the amount of cellular ATP was measured in the Jurkat cell line with complete culture medium following compound treatment for 40 hours. The assay was performed in opaque white Kalypsys 1536-well plates. In the screen, tamoxifen and doxorubicin were used as positive controls. Library compounds were measured for their ability to cause acute toxicity in the cell line, as reflected by a decrease in intracellular ATP levels, in a concentration-dependent manner. […] AC50 values were determined from concentration-response data modeled with the standard Hill equation.
qHTS protocol for CellTiter Glo Jurkat cellular assay
[Step] [Parameter] [Value] [Description]
1. Reagent; 5 uL; 5000 Jurkat cells/well
3. Controls; 23 nL; Tamoxifen 0.34 uM to 100 uM & Doxorubicin 0.02 nM to 100 uM
4. Time; 40 hr; 37 °C incubation
5. Reagent; 5 uL; CellTiter Glo reagent
6. Time; 20 min; Room Temperature
7. Detection; Luminescence; Viewlux plate reader
Keywords: cell viability, cytotoxicity, Jurkat cell line, luminescence, NTPHTS, NTPHTS_NCGC, NIEHS, EPA, DSSTox, MLSMR, MLSCN, NIH Roadmap, qHTS, NCGC
Turning to `O=S(=O)(O)F`, the Potency was above 92 µM.

On to `ClCC(Br)CBr` (stereo not given), for which the Potency was above 92 µM.

For `N#C/C=C/C#N`, the Potency is 20.8 µM (active).

As for `Nc1ccc(-c2ccccc2)cc1`, the Potency was above 92 µM.

As for `CC(C)CON=O`, the Potency is above 92 µM.

Take `CN(C)C(=O)Nc1cccc(C(F)(F)F)c1`: the Potency was above 92 µM.

For `c1ccoc1`, the Potency is above 92 µM.

On to `Cc1ccc(N)c(C)c1`, for which the Potency is above 92 µM.

`COC(=O)Nc1nc2ccccc2[nH]1`: the Potency was 3.38 µM (active).

Take `O=P(OCCCl)(OCCCl)OCCCl`: the Potency was above 92 µM.

With `Cc1cc(-c2cc(C)c(N)c(C)c2)cc(C)c1N`, the Potency is above 92 µM.

Turning to `C/C=C/CC#N`, the Potency is above 92 µM.

As to `O=C(Cc1ccccc1)OCc1ccccc1`, the Potency is above 92 µM.

Turning to `ClC(Cl)C(Cl)Cl`, the Potency is above 92 µM.

As for `Nc1ccc(Cc2ccc(N)cc2)cc1`, the Potency was above 92 µM.

Take `C=CCOCC1CO1` (stereo not given): the Potency is above 92 µM.

`Nc1ccccc1-c1ccccc1`: the Potency was above 92 µM.

Consider `CCOP(=O)(OCC)OCC`, for which the Potency was above 92 µM.

`C=CCO`: the Potency was above 92 µM.

Regarding `[N-]=[N+]=[N-]`, the Potency was above 92 µM.

For `CNC(=O)O/N=C/C(C)(C)S(C)=O` (stereo not given), the Potency was above 92 µM.

In the case of `c1ccc(OCC2CO2)cc1` (stereo not given), the Potency is above 92 µM.

As for `COC(=O)c1ccccc1N`, the Potency is above 92 µM.

As for `O=C(O)C(Cl)Br` (stereo not given), the Potency is above 92 µM.

In the case of `CC[N+](=O)[O-]`, the Potency was above 92 µM.

On to `CCOC(=O)C1OC1(C)c1ccccc1` (stereo not given), for which the Potency was above 92 µM.

`C=CC(=O)OC`: the Potency is above 92 µM.

Take `Oc1cccc(Cl)c1`: the Potency is above 92 µM.

Regarding `Cc1cc(-c2ccc(N)c(C)c2)ccc1N`, the Potency was above 92 µM.

`Clc1cccc(Cl)c1`: the Potency was above 92 µM.

For `Cc1cccc(N)c1C`, the Potency is above 92 µM.

As to `CC(C)OC(=O)Cc1ccccc1`, the Potency was above 92 µM.

With `Nc1cc(Cl)ccc1Cl`, the Potency is above 92 µM.

On to `c1ccc(Nc2ccc(Nc3ccccc3)cc2)cc1`, for which the Potency was above 92 µM.

With `C/C=C/C=O`, the Potency is above 92 µM.

Regarding `Cc1ccc([N+](=O)[O-])cc1`, the Potency was above 92 µM.

For the molecule `O=C(Cl)c1ccccc1F`, the Potency was above 92 µM.

Take `ClC(Br)Br`: the Potency is above 92 µM.

Take `Cc1cc(Cl)ccc1O`: the Potency was above 92 µM.

On to `ClCCCCl`, for which the Potency is above 92 µM.
